Measurements taken from PubChem BioAssay (NCI).
The panel holds about 83,000 compounds, 20% with a hit somewhere; the sample as a whole holds those more often.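 Note: values are percent growth. 100 is the growth of untreated cells, values between 100 and 0 indicate rising inhibition; between -100 and 0 indicates cell death.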 Calls of active or inactive are those of the source. The calls were made as follows: active = growth percent below 10; inactive = the rest.

System: SF-268 CNS
Test: NCI-60 one-dose screen, 48 h (100 = growth as untreated, 0 = no growth, -100 = all killed)
Details: 10 µM unless noted

| SMILES | growth |
| --- | --- |
| O=C(Nc1ncc(Cc2ccccc2)s1)c1sc2ccccc2c1Cl | 52.1% (inactive) |
| Cc1ccccc1N1CCN(C(=S)c2ccccc2)CC1 | 105% (inactive) |
| CC(C)(C)c1ccc(S(=O)(=O)Oc2ccc(-c3sc4cc(OS(=O)(=O)c5ccc(C(C)(C)C)cc5)ccc4c3C(=O)c3ccc(OCCN4CCCCC4)cc3)cc2)cc1 | 102% (inactive) |
| CCn1cc(C(=O)N/N=C/c2ccccc2)c(=O)c2cc(F)c(N3CCNC(C)C3)c(F)c21 (centres undefined) | 38.9% (inactive) |
| COC1/C=C/OC2(C)Oc3c(C)c(O)c4c(O)c(c(/C=N/N(c5ccccc5)c5ccccc5)c(O)c4c3C2=O)NC(=O)C(C)=C/C=C/C(C)C(O)C(C)C(O)C(C)C(OC(C)=O)C1C (centres undefined) | 80.7% (inactive) |
| CS(=O)(=O)c1ccc(-c2nc3ccccc3n2CC(=O)N/N=C/c2ccccc2)cc1 | 97.5% (inactive) |
| CC(=O)O[C@H]1CC[C@]2(C)[C@H]3CC=C4[C@@H]5CC(C)(C)CC[C@]5(C(=O)N5CCN(CCC#N)CC5)CC[C@@]4(C)[C@]3(C)CC[C@H]2C1(C)C | 51.8% (inactive) |
| C[N+]1=C(/C=C/c2ccccc2Cl)C(C)(C)c2ccccc21 | 96.7% (inactive) |
| COC(=O)/C=C1/SC(=Nc2ccc(F)cc2)N(CCc2c[nH]c3ccc(O)cc23)C1=O | 45.9% (inactive) |
| Cc1c2ccccc2nc2cc3c(cc12)[C@H]1CC[C@]2(C)C(=O)CC[C@H]2[C@@H]1CC3 | 89.5% (inactive) |
| O=C(/C=C/C12c3ccccc3C(c3ccccc31)C1C(=O)NC(=O)C12)c1ccco1 (centres undefined) | 28.7% (inactive) |
| CC(C)Cc1nc(Nc2ccccc2)[nH]c(=O)c1C#N | 63.3% (inactive) |
| CN(C)/C(N)=N/N=C(\c1ccccc1)c1ccccn1 | 92.6% (inactive) |
| CS(=O)(=O)Nc1cc(-c2ccc3ncnc(Nc4ccc5c(cnn5Cc5ccccc5F)c4)c3c2)cnc1Cl | 24.3% (inactive) |
| Nc1cc(-c2ccc(Cl)cc2)nn1-c1nnc(/C=C/c2ccco2)c(=O)[nH]1 | 52.5% (inactive) |
| CCCN(CCSSCCNc1nc(N(C)O)nc(N(C)O)n1)c1nc(N(C)O)nc(N(C)O)n1 | 42.1% (inactive) |
| Cc1nc([P+](c2ccccc2)(c2ccccc2)c2ccccc2)c(N2CCCCC2)o1 | 26% (inactive) |

| SMILES | growth |
| --- | --- |
| CCN(CC)CCn1c2ccc(OC)cc2c2sc3cc(O)ccc3c(=O)c21 | 38.5% (inactive) |
| O=C(NCCCCCCNC(=O)OCc1ccc2c(Cl)cc(Cl)c(O)c2n1)OCc1ccc2c(Cl)cc(Cl)c(O)c2n1 | -50.7% (active) |
| O=C(Nc1cccnc1Nc1ccc(Cl)cc1)c1cn(Cc2cccc(Oc3ccccc3)c2)nn1 | 45.2% (inactive) |
| Cc1ccc2c(c1)sc1nc(-c3c[nH]c4ccccc34)c(Nc3ccccc3)n12 | 101% (inactive) |
| CN1c2ccccc2S(=O)(=O)n2c(SCC(=O)Nc3nc4ccc(F)cc4s3)nnc21 | 105% (inactive) |
| COC12C=C/C(=C(/C(=O)OCc3csc(SC)n3)C(=O)CCCCCCCCC3(OC)C=C/C(=C(/C(=O)OCc4cnc(SC)s4)C(=O)CCCCCCCC1)O3)O2 (centres undefined) | 44.7% (inactive) |
| Nc1[nH]nc2nc(-c3ccccc3)n3c4ccccc4nc3c12 | 107% (inactive) |
| CS(=O)/C(C#N)=C\C=C\c1cccc(Cl)c1 (centres undefined) | 17.2% (inactive) |
| CN(C)CCCC1(c2ccc(F)cc2)OCc2cc(-c3csc4ccccc34)ccc21 (centres undefined) | 38.6% (inactive) |
| COCCn1cc(-c2csc(-c3c[nH]c4ccccc34)n2)c2cccnc21 | 50.1% (inactive) |
| O=S(=O)(NCCNc1nccc(-c2c(-c3ccc(F)c(O)c3)nc3sccn23)n1)c1ccc(Cl)cc1 | 32.3% (inactive) |
| Cc1cccc(NC(=O)N/C(N)=N/c2nc3ccccc3s2)c1 | 54.2% (inactive) |
| N#Cc1c(-c2cccc(Cl)c2)cc(-c2cccnc2)[nH]c1=O | 79.9% (inactive) |
| C=CC(CC(c1ccccc1)(c1ccccc1)c1ccccc1)N(CC)CC (centres undefined) | 73.9% (inactive) |
| C/C(=C(\c1ccc(OCCN2CCCCCC2)cc1)c1ccc(OC(=O)c2ccccc2)cc1)c1ccc(Cl)cc1 | 43.1% (inactive) |
| O=C(/C=C/c1ccccc1)c1ccc(-n2cc(CN3CCN(c4cc5c(cc4F)c(=O)c(C(=O)O)cn5C4CC4)CC3)nn2)cc1 | 70.4% (inactive) |
| CCCCCCCCCCCCCCCCCCOc1ccccc1CC(=O)NCC[N+](C)(C)C | 24.2% (inactive) |
